# Data taken from the supplement of paper PMC6555819.
# Legend:
# Experiment in all cases: PBM binding z-score (relative to random genomic background probes); higher = stronger binding; sequences stand for … in GC…GCGATTGACAGCGTAGAATGAAGG
# [1] = system: FXR:RXRa (NR concentration 270 nM, RXRa partner concentration 90 nM)
# Procedure, shortened: (§1)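 Antibodies against each partner of ligand-free nuclear receptor dimers (one per run) detected binding on custom Agilent 4×180K protein-binding microarrays after 1 h incubation. The double-stranded probes had 34-nt variable regions carrying direct-repeat seeds, single-nucleotide variants, half-site ablations and random human genomic background sequences. Binding z-scores, from regression-normalized fluorescence, use the random background probes as reference.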
# [2] = system: LXRa:RXRa (NR concentration 270 nM, RXRa partner concentration 90 nM)
# Procedure, shortened: as §1
# [3] = system: LXRa homodimer (NR concentration 270 nM)
# Procedure, shortened: as §1
# [4] = system: LXRb:RXRa (NR concentration 270 nM, RXRa partner concentration 90 nM)
# Procedure, shortened: as §1
# [5] = system: LXRb homodimer (NR concentration 270 nM)
# Procedure, shortened: as §1
# [6] = system: PPARa:RXRa (NR concentration 270 nM, RXRa partner concentration 90 nM)
# Procedure, shortened: as §1
# [7] = system: PPARg:RXRa (NR concentration 180 nM, RXRa partner concentration 90 nM)
# Procedure, shortened: as §1
# [8] = system: PPARg:RXRa 270nM:90nM, anti-RXR (NR concentration 270 nM, RXRa partner concentration 90 nM)
# Procedure, shortened: as §1
# [9] = system: PPARg:RXRa 30nM:10nM, anti-RXR (NR concentration 30 nM, RXRa partner concentration 10 nM)
# Procedure, shortened: as §1
# [10] = system: PPARg:RXRa 90nM:30nM, anti-RXR (NR concentration 90 nM, RXRa partner concentration 30 nM)
# Procedure, shortened: as §1
Sequence,PBM binding z-score [1],PBM binding z-score [2],PBM binding z-score [3],PBM binding z-score [4],PBM binding z-score [5],PBM binding z-score [6],PBM binding z-score [7],PBM binding z-score [8],PBM binding z-score [9],PBM binding z-score [10]
GCTTACGGGTCAAAGGTTCTAGCATGAATAGAAT,6.11,4.09,-0.0816,4.09,-0.186,5.91,8.84,7.78,7.78,8.24
CAAACTAGGTCACCGGAAGGTTAAAGTCCGCATG,5.17,4.53,1.89,3.61,0.743,5.67,9.32,7.58,5.78,7.27
AGCATGAGGTTATTAAGATCAGGGAATTGCGGTC,1.6,1.5,0.191,1.14,-0.175,2.03,0.647,1.13,0.242,0.454
TCTTGTAGATCAACAGGTTAAGAAAGCTGGCCAA,0.41,0.634,-0.164,0.757,-0.124,1.33,0.000535,1.83,2.88,2.37
CCTCGGAGGACAACAGGAGTTCAGAGCTGCCAGA,0.094,0.777,1.72,-0.123,-0.822,0.00336,0.0297,-0.913,-1.16,-1.11
AGAACGAGGGCACACTGAGTTGATAGCAGAGTAG,0.801,0.517,-0.135,0.356,-0.454,2.02,1.96,1.64,0.493,1.01
CCTAATTGGTCAAGGTCACACACGCTATAGGTAC,4.21,4.15,2.33,4.22,1.18,4.36,3.13,3.45,1.13,2.69
TCGAGTAGGTTACCAACGGGGCATTCAGCTTTCT,0.106,1.75,-0.787,0.579,-1.13,1.15,0.374,1.13,1.03,0.692
CGAACTAGGTCATTGACAGGAAAGTGAATAGTAA,4.94,2.6,0.115,2.01,-0.078,4.67,7.36,6.32,3.65,5.55
CTACCAAGGTGATCAAGGTCGTTGATTACTATTC,0.873,0.837,0.0949,1.29,-0.12,1.65,0.258,0.508,-0.15,0.529
CGCCAAAGTTCAACTAAGGTAACGTAAAGCACGC,5.71,6.43,4.61,4.35,2.19,5.16,4.03,5.02,1.67,3.91
CCTAGCAGGCCGATCTGGGTCACTCAAGGCTTGA,0.827,0.587,-0.575,0.613,-0.973,2.6,1.46,1.5,-0.37,0.546
CCTACTGGGCCATCAGGTCAGTGATATCAACGTT,0.148,0.0376,0.047,0.311,-0.379,1.91,2.01,2.42,0.364,1.92
GCTTGTAGATCAAGGCTAAGAAAGACTAAGCTAA,-1.48,-0.741,-0.903,-0.837,-0.875,-0.665,-0.447,-0.418,-0.329,-0.359
TAGCCTAGGTCATGCGTGCCAGTATAGTGTCGGC,4.03,3.31,0.471,1.75,-0.0531,3.69,2.33,2.39,0.347,1.23
CCTAGCAGGCCAATCTTGGTCACTCAAGGCTTGA,-0.234,-0.221,-0.7,-0.577,-0.715,-0.114,-0.277,-0.609,-0.894,-0.992
CGAACTAGGTCATTGACCGGACAGTGAATAGTAA,5.26,4.95,2.4,3.37,0.0098,4.46,7.14,6.07,3.06,5.48
GCAGACAGGTGAAACGCAGGTAACTCTGGGTGGC,-0.204,-0.034,-0.674,-0.472,-1.14,0.489,0.484,0.284,-0.673,-0.347
GATACTGGGTCAAGGCCAGAGTACGCGTATTGAT,2.37,1.21,-0.0541,1.22,-0.791,4.05,5.9,5.27,2.7,4.74
GCGACTGGCGCATCAGCAGGTTACCATAACTTAA,-0.425,-0.781,-0.313,-0.631,-1.19,-0.493,-0.0523,-0.785,-0.798,-0.75
CCTTACGGGTCACTGACAGGTTACAGCATTTGGA,5.61,3.93,0.335,3.43,-0.275,5.01,4.41,4.6,1.49,3.28
ATCTCTAGGTAAAGTTCTGTGAAAGATCGATAGA,0.326,0.57,0.294,0.0682,0.741,0.12,0.24,0.886,0.571,0.677
CCTAGTTGGTCAAGGTCACAGACGCTATAGGTAC,4.56,3.92,1.56,3.6,0.603,4.38,3.54,3.88,1.54,2.79
TCATATAGGTAAAAGGTGTAAGTCGGTGTGGTAA,1.13,1.12,-0.0427,1.14,0.187,3.18,5.19,6.1,5.92,7.17
AGAACGAGGGCACGCTGAGTTGATAACAGAGTAG,0.997,0.505,-0.474,0.399,-0.662,2.29,2.11,1.82,0.679,1.14
